Several values for one entry are separate records, joined by “and”; a condition that tells them apart may be missing. Equal entries are not always repeated. About 83,000 compounds went through this panel and 20% of them were active in at least one assay; those are over-represented in the sample as a whole.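 A percent growth of 40 corresponds to 60% growth inhibition; 0 means no net growth; -100 means all cells died. Active threshold: below 10.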 Activity calls are given as the source filed them.
Each molecule was assayed on IGROV1 ovarian (assay: NCI-60 one-dose screen, 48 h (100 = growth as untreated, 0 = no growth, -100 = all killed)). Conditions: 10 µM.
Method: Growth inhibition of the IGROV1 human tumor cell line is measured as a screen for anti-cancer activity. Cells are grown in 96 well plates and exposed to the test compound for 48 hours. Compounds are tested at a single concentration, which is 10^-5 M for most compounds. The reported endpoint is percent growth (GI% or GIPRCNT), where numbers from 0 - 100% represent growth inhibition, and numbers from -100% - 0 represent cell death. For example, a value of 40 represents 60% growth inhibition. A value of 0 means no net growth occurred over the course of the experiment. A value of -40 indicates 40% of cells at the beginning of the experiment died by the end of the experiment. A value of -100 means all cells are dead at the end of the experiment.
NCI-60 Human Tumor Cell Lines Screen was performed using the standard one-dose NCI protocol, which is described in more detail at https://dtp.cancer.gov/discovery_development/nci-60/default.htm.
Compounds with GIPRCNT values below 10 were considered active. Activity score was based on GIPRCNT using the following formula: […]
Score is 0 for GIPRCNT values of 100 or above, 50 for GIPRCNT values of 0, and 100 for GIPRCNT values of -100.
For `CCc1ccccc1-n1c(N)c(C#N)c(-c2ccc(OC)c(OC)c2)c(C#N)c1=O`, the growth was 107% (inactive).
`O=C(O)c1sccc1O` was tested, and the growth was 74.7% (inactive).

Same assay, conditions: 10 µM unless noted
With `CC(C)C(=O)Nc1ccc([N+](=O)[O-])c(C(F)(F)F)c1` the growth was 94.5% (inactive) and 5.73% (active).
With `Cn1cc(-c2cc3c(Nc4ccc(CC(=O)Nc5cc(C(C)(C)C)on5)cc4)ncnc3[nH]2)cn1` the growth was -12.2% (active) and 2.63% (active).
For `CCCCOc1cc(C(=O)NCCN(CC)CC)c2ccccc2n1`, the growth was 102% (inactive) and 111% (inactive).
For `O=S(=O)(Nc1ccccc1)C1CCCCC1`, the growth was 105% (inactive) and 127% (inactive).
`O=C(c1ccc(Cl)cc1)C(NCCO)c1ccc(Cl)cc1` (stereo not given) was tested, and the growth was 88.5% (inactive) and 91.7% (inactive).
`O=[N+]([O-])c1ccc(/C=N\NC(=S)Nc2ccc(F)cc2)cc1` was tested, and the growth was 96.8% (inactive) and 99.1% (inactive).
With `CN1CCN(CCC=C2c3ccccc3Sc3ccc(S(=O)(=O)N(C)C)cc32)CC1` the growth was 62.1% (inactive) and 58.2% (inactive).
In the case of `O=Nc1ccc(O)cc1`, the growth is reported as 91.7% (inactive) and 82% (inactive).
For `Clc1ccc(NC(Nc2ccc(Cl)cc2)C(Cl)(Cl)Cl)cc1`, the growth was 75.3% (inactive) and 103% (inactive).
With `CCOC(=O)C(C(=O)OCC)C(c1ccccc1)N1CCN(c2ccccc2)CC1` (stereo not given) the growth was 107% (inactive).
In the case of `COC(=O)/C=C/c1cc(O)c2c(c1)C(C(=O)OC)C(c1ccc(O)c(O)c1)O2` (stereo not given), the growth is reported as 44.6% (inactive) and 38.3% (inactive).
`CN1C(=O)C(N=Nc2ccc([N+](=O)[O-])cc2)SC1=S` (stereo not given) was tested, and the growth was 56.7% (inactive) and 71.7% (inactive).
In the case of `OCc1ccccn1`, the growth is reported as 116% (inactive).
In the case of `C/C(=N\NC(=O)c1ccncc1)c1ccccc1O`, the growth is reported as 32.1% (inactive) and 19.1% (inactive).
`CN(C)CCCN1c2ccccc2Sc2ccc(Cl)cc21` was tested, and the growth was 69.7% (inactive) and 63.4% (inactive).
In the case of `COc1ccccc1/C=N\N=C(N/N=C/c1ccccc1OC)N/N=C/c1ccccc1OC`, the growth is reported as 87.7% (inactive) and 26.3% (inactive).
`CC(O)(CC(=O)CC(=O)c1ccccc1)c1ccccc1` (stereo not given) was tested, and the growth was 91.9% (inactive) and 103% (inactive).
For `Cc1cc(O)c2c(c1)C(=O)c1cc(O)cc(O)c1C2=O`, the growth was 65.9% (inactive) and 101% (inactive).
In the case of `COc1ccc(CCN(C)CCCC(C#N)(c2ccc(OC)c(OC)c2)C(C)C)cc1OC` (stereo not given), the growth is reported as 98.7% (inactive) and 94.4% (inactive).
In the case of `CNC(=O)c1cccc(-c2ccc3c(N4CCOC[C@@H]4C)nc(N4CCOC[C@@H]4C)nc3n2)c1`, the growth is reported as -16.6% (active) and -36.1% (active).
`Nc1ccccc1Nc1ccccc1` was tested, and the growth was 100% (inactive) and 109% (inactive).
With `Clc1ccc(SSc2ccc(Cl)cc2)cc1` the growth was 102% (inactive) and 83.4% (inactive).
`Nc1ncnc2c1ncn2C1CC(O)C(CO)O1` (stereo not given) was tested, and the growth was 116% (inactive).
`CC(C)(O)Cn1cc(-c2ccc3nc(OC4CC4)ccc3c2)c2c(N)ncnc21` was tested, and the growth was 74% (inactive) and 42.2% (inactive).
In the case of `O=C(Nc1ccc(Br)cc1)c1cc(Br)ccc1O`, the growth is reported as 13.6% (inactive).
`Nc1ccn(C2OC(CO)C(O)C2O)c(=O)n1` (stereo not given) was tested, and the growth was 50.9% (inactive) and 10.1% (inactive) and 106% (inactive).
In the case of `COc1cc(Nc2nc3ccccc3nc2NS(=O)(=O)c2ccc(NC(=O)c3ccc(C)c(OC)c3)cc2)cc(OC)c1`, the growth is reported as 6.75% (active) and -30.1% (active).
For `CCN(CC)CCC(CNc1ccnc2cc(Cl)ccc12)c1ccc(OC)cc1` (stereo not given), the growth was 52.3% (inactive) and 38% (inactive).
In the case of `CN1CCN(C2CCN(C(=O)Nc3cc(Oc4ccc(NC(=O)C5(C(=O)Nc6ccc(F)cc6)CC5)c(F)c4)ccn3)CC2)CC1`, the growth is reported as -58.6% (active) and 55.3% (inactive).
`O=C1OC2(c3ccccc31)c1ccc(O)c(O)c1Oc1c2ccc(O)c1O` was tested, and the growth was 117% (inactive) and 124% (inactive).
With `Cc1ccc(S(=O)(=O)NCN2C(=O)c3ccccc3C2=O)cc1` the growth was 107% (inactive).
With `Cc1cc(C)c(N)c(Br)c1` the growth was 97.1% (inactive) and 97.7% (inactive).
For `O=C(Cc1cccc2ccccc12)N/N=C/c1ccc2c(c1)CCC2`, the growth was 47.8% (inactive).
With `CN1CCN(Cc2occc(=O)c2O)CCN(C)CCN(Cc2occc(=O)c2O)CC1` the growth was 96.3% (inactive) and 54% (inactive).
`Cc1nn(-c2ccc(Cl)cc2)c2ncnc(N/N=C/c3ccccc3O)c12` was tested, and the growth was 23.9% (inactive) and 4.47% (active).
In the case of `O=C1NC(=O)C2(CCc3ccccc32)N1` (stereo not given), the growth is reported as 119% (inactive) and 106% (inactive).

Same assay, conditions: 100 µM
With `CCc1ccccc1-n1c(N)c(C#N)c(-c2ccc(OC)c(OC)c2)c(C#N)c1=O` the growth was 22.2% (inactive).
With `O=C(O)c1sccc1O` the growth was 36% (inactive).

— PubChem BioAssay (NCI)
